KKLEB cytotox: cytotoxicity in KKLEB CF airway cells, primary screen, cytotoxicity control for CF NF-kB inhibitor project, cell-based, uHTS, fluorescence assay plates. KKLEB CF airway cells viability, ATPlite luminescence, overnight; active compounds read low; cells stimulated with P. aeruginosa culture filtrate. activity change (cytotoxicity), % at 5 µM. hit rate 0.36% among 360,000. AID 602141, 2011;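 active means corrected activity change at or below -50% at 5 µM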
TRAIL sens C8: viability loss with TRAIL in NB7+C8 cells, primary screen, TRAIL sensitizer project, cell-based, ATPlite luminescence; AID 624354, 2012; inhibition (viability loss, TRAIL sensitization), % at 10 µM; hit rate 1% among 360,000;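 active means compounds causing at least 50% loss of cell viability in the single-dose screen, relative to plate controls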
PPC-1+TRAIL kill: compounds killing PPC-1 cancer cells with TRAIL present, primary screen, TRAIL potentiator project, ATPLite luminescence, uHTS. PPC-1 cells + TRAIL, ATPLite viability luminescence. cell killing (% activity), % at 4 µM or 5 µM. hit rate 0.41% among 220,000;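 active means cell killing above 50% in the first pass at 4 µM, then a duplicate retest at 5 µM averaging 50% or more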;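 further: plate controls were cells with TRAIL plus DMSO for no effect and medium-only wells lacking cells for full effect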
HIF-2a inh: HIF-2a reporter inhibitors, primary screen, luminescence, 786-0 RCC cells; 786-0 RCC cells HIF-2a reporter, luciferase luminescence, overnight; inhibition, % at 18.8 µM; hit rate 0.72% among 360,000; AID 624352, 2012;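 active means inhibition of the luminescence signal of 40% or more relative to plate controls, in a single-dose primary screen at 18.75 µM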
Peg3 prom inh-1: Peg3 promoter-driven luciferase inhibitors, primary screen, cell-based, HeLa, luciferase luminescence; inhibition, % at 20 µM; HeLa PEG-Prom luciferase reporter, overnight; hit rate 1.7% among 360,000;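 active means inhibition of at least 50% at 20 µM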
CF NFkB block: inhibitors of PAF-induced NF-kB signaling, primary screen, cell-based, GFP fluorescence, uHTS | AID 588850, 2011 | hit rate 0.86% among 360,000 | inhibition, % at 5 µM | KKLEB NF-kB-GFP reporter, GFP fluorescence overnight;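 active means at least 50% inhibition at 5 µM, scaled per plate between neutral and stimulator controls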;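 further: PAF is a Pseudomonas aeruginosa culture filtrate used as stimulus; plate controls were PAF-stimulated DMSO wells for no effect and unstimulated DMSO wells for full effect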
PPC1 cytotox: cytotoxicity in PPC-1 cells, confirmation, cytotoxicity control for TRAIL apoptosis potentiator project, cell-based, ATP content luminescence | shares compounds with PPC-1+TRAIL kill | PPC-1 viability, ATPlite luminescence, overnight | cytotoxicity, % at 5 µM | hit rate 50% among 1,200 | AID 1447, 2008;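 active means reconfirmed compounds whose average cytotoxicity reaches 50% or more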;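 further: 0% = DMSO-treated cells and 100% = wells holding medium but no cells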
Peg3 prom inh-2: Peg3 promoter reporter inhibitors, retest, confirmation, cell-based, HeLa, luciferase reporter, single concentration; shares compounds with Peg3 prom inh-1; HeLa PEG-Prom luciferase reporter, luminescence, overnight; inhibition, % at 20 µM; hit rate 84% among 1,300;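 active means at 20 µM dose, 40% or more inhibition averaged across four replicates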
Active calls of the source: *; . = no result given. Hits are enriched below; roughly 3.1% of the tested compounds scored in any of these assays.

SMILES	KKLEB cytotox	TRAIL sens C8	PPC-1+TRAIL kill	HIF-2a inh	Peg3 prom inh-1	CF NFkB block	PPC1 cytotox	Peg3 prom inh-2
COC(=O)[C@H](CCSC)NC(=O)N1CCC(C)CC1	6	-12	-5	10	0	-11	-2	.
COC(=O)C1=C(N)Oc2cc(C)n(CCc3ccccc3)c(=O)c2C1c1cccnc1 (configuration not stated)	11	11	-3	29	16	-4	.	.
CC(C)(C)CC(C)(C)c1ccc(O)c(Cc2ccc(Cl)cc2Cl)c1	-16	35	.	-3	38	40	.	.
Cc1cc(CSc2ccccc2)ccc1NC(=O)c1ccc(Br)cc1	11	7	8	7	54*	-11	.	23
CCOC(=O)C[n+]1c(C)sc2ccc(OC)cc21	-4	-6	10	-3	-8	-7	22	.
CCCCN(C)S(=O)(=O)c1c(C)[nH]c(=O)[nH]c1=O	12	5	5	11	3	-6	0	.
COc1cc(SC)ccc1C(=O)Nc1ccc(Br)cn1	-85*	86*	88*	38	55*	-10	88*	.
CCN(CCCNc1cc2c(c(N)c1S(=O)(=O)O)C(=O)c1ccccc1C2=O)c1ccccc1	-4	-1	.	-4	-11	-24	.	.
Cc1nn(C)c(C)c1NC(=O)CSc1nc(Cc2ccccc2)nc2c1cnn2-c1ccccc1	-6	12	.	1	96*	0	.	1
CC1(C)Oc2cc3oc(-c4cc(O)cc(O)c4)cc3cc2CC1O (configuration not stated)	-10	80*	.	38	59*	-7	.	65*
CCCOc1ccc2cc(-c3ccccn3)c(=O)oc2c1	-46	89*	79*	55*	74*	-14	80*	68*
Cc1cc(Sc2ncnc(N)c2[N+](=O)[O-])ncn1	5	0	18	16	106*	66*	.	100*
CCCCCCN1C=CC(=C2C(=O)c3ccccc3C2=O)C=C1	-58*	92*	81*	39	58*	-20	80*	43*
CC(C)c1ccc(-c2nc3ccccc3s2)cc1	-79*	93*	91*	77*	72*	21	92*	83*
COc1ccc(-c2nc3ccccc3s2)cc1O	-54*	82*	83*	40	55*	-10	84*	37
O=C(C[n+]1cccc(NC(=O)c2ccccc2)c1)c1cccc([N+](=O)[O-])c1	10	-7	13	1	-2	-6	.	.
COc1ccc(NC(=O)CN(c2ccc(F)cc2)S(=O)(=O)c2ccccc2)c(OC)c1	-9	-8	.	15	21	-1	.	.
COc1ccc2nc(Cl)c(/C=N/Nc3ccccn3)cc2c1	-7	67*	66*	-204	-215	-36	65*	.
CC(=O)Nc1ccc(C(=O)N2CCCCC2c2cc(C(=O)NCc3ccc(F)cc3)no2)cc1 (configuration not stated)	6	-2	.	11	-6	-18	.	.
Brc1ccc(N=Nc2ccc3ccccc3n2)cc1	-98*	92*	94*	62*	73*	-26	93*	68*
COc1ccccc1C1NC(=O)NC(C)=C1C(=O)OCC1CCCCC1 (configuration not stated)	-2	-22	.	6	14	4	.	.
O=C(Nc1ccccc1)c1ccc(F)c(S(=O)(=O)N2CCOCC2)c1	-1	-6	16	-16	1	-5	.	.
O=C(O)CSc1ncnc2nc[nH]c12	11	11	-3	7	4	-3	.	.
COc1cccc(-n2cnc3scc(-c4cccs4)c3c2=O)c1	-18	-22	7	18	14	24	.	.
Cc1ccc(C(=O)N/C(=C\c2ccc(-c3cccc([N+](=O)[O-])c3)o2)C(=O)NCCCN(C)C)cc1	-12	5	.	-10	87*	16	.	93*
SMILES	KKLEB cytotox	TRAIL sens C8	PPC-1+TRAIL kill	HIF-2a inh	Peg3 prom inh-1	CF NFkB block	PPC1 cytotox	Peg3 prom inh-2
CCC1Sc2ccc(S(=O)(=O)CCC(=O)NCc3ccco3)cc2NC1=O (configuration not stated)	6	-4	.	-15	8	-1	.	.
CC(=O)c1cccc(-c2ccnc3c2CC(C(=O)Nc2cccc(NS(C)(=O)=O)c2)O3)c1 (configuration not stated)	-1	76*	.	28	59*	-9	.	57*
Cc1ccc(S(=O)(=O)NC(Cc2ccccc2)C(=O)NN)cc1 (configuration not stated)	19	-1	.	13	4	20	.	.
CN1CCN(C2CN(Cc3cn(Cc4ccc(F)cc4)nn3)S(=O)(=O)C2)CC1 (configuration not stated)	.	24	.	10	.	.	.	.
COc1cccc(CN(C)C(=O)c2cc(-c3cccs3)nc3ccccc23)c1	-7	21	.	5	61*	-9	.	67*
Cc1cc(/C=N/Nc2ncnc(N)c2[N+](=O)[O-])c(C)n1-c1ccccc1	-50*	85*	86*	59*	92*	-14	87*	84*
Cc1cc(NC(=O)CSc2nc3c(sc4ccccc43)c(=O)n2CCc2ccccc2)n[nH]1	-15	-10	17	6	3	18	.	.
Cc1ccc(-n2c(N)c(C(=O)Nc3c(C)n(C)n(-c4ccccc4)c3=O)c3nc4ccccc4nc32)cc1	-47	18	5	-13	76*	15	.	51*
N/C(=N\OC(=O)c1ccccc1)c1ccccn1	0	49	43	-44	95*	-3	52*	8
COCCSc1ccccc1C(=O)NCc1ccc(S(N)(=O)=O)cc1	-2	4	6	19	13	4	7	.
O=C(NCC1CCCO1)c1cc(-c2ccc(F)cc2)no1 (configuration not stated)	21	6	.	-252	-87	-86	.	.
Cc1csc(=O)n1CC(=O)OCC(=O)c1ccc(Br)cc1	-15	-25	.	5	12	25	.	.
COc1cc2ccccc2cc1C(=O)Nc1cccnc1	7	5	8	-228	-213	-22	16	.
COc1ccc(/C=N/Nc2nncc3ccccc23)cc1	-40	91*	95*	25	56*	-44	95*	46*
COC(=O)c1ccc2nc(-c3cccc(N)c3)cn2c1	-6	72*	66*	37	68*	-6	67*	11
CC(C)(C)NC(=O)C(c1ccc(C#N)cc1)n1c(=O)c(-c2cc3ccccc3[nH]2)nc2ccccc21 (configuration not stated)	.	8	.	-37	.	.	.	.
COc1ccc(-c2cc3nc4n(c(=O)c3s2)CCCCC4)cc1	-14	27	31	-195	-214	-5	.	.
COc1cc(SC)ccc1C(=O)Nc1ncc(C)s1	-53*	80*	73*	49*	77*	-10	76*	61*
Cc1cc(C(=O)N/N=C2\CC(=O)CC(C)(C)C2)c(C)n1-c1ccccc1	5	0	12	0	11	-6	.	.

From PubChem
